The supplement of paper PMC11732987, “Enantioselective OTUD7B fragment discovery through chemoproteomics screening and high-throughput optimisation” (Communications Chemistry, 2025)

Tests used:
Assay in all cases: log2 ratio of Biotin-Ahx-Ub-VS probe labelling (fragment/DMSO); higher = less target engagement (more negative = stronger competition), active = hit call of the paper (q ≤ 0.05, log2 ratio ≤ -1)
Conditions in all cases: compound concentration: 200 uM; treatment time: 3 h
[1] = molecular target: T1, USP19 (UniProt O94966)
T1 sequence (whole entry): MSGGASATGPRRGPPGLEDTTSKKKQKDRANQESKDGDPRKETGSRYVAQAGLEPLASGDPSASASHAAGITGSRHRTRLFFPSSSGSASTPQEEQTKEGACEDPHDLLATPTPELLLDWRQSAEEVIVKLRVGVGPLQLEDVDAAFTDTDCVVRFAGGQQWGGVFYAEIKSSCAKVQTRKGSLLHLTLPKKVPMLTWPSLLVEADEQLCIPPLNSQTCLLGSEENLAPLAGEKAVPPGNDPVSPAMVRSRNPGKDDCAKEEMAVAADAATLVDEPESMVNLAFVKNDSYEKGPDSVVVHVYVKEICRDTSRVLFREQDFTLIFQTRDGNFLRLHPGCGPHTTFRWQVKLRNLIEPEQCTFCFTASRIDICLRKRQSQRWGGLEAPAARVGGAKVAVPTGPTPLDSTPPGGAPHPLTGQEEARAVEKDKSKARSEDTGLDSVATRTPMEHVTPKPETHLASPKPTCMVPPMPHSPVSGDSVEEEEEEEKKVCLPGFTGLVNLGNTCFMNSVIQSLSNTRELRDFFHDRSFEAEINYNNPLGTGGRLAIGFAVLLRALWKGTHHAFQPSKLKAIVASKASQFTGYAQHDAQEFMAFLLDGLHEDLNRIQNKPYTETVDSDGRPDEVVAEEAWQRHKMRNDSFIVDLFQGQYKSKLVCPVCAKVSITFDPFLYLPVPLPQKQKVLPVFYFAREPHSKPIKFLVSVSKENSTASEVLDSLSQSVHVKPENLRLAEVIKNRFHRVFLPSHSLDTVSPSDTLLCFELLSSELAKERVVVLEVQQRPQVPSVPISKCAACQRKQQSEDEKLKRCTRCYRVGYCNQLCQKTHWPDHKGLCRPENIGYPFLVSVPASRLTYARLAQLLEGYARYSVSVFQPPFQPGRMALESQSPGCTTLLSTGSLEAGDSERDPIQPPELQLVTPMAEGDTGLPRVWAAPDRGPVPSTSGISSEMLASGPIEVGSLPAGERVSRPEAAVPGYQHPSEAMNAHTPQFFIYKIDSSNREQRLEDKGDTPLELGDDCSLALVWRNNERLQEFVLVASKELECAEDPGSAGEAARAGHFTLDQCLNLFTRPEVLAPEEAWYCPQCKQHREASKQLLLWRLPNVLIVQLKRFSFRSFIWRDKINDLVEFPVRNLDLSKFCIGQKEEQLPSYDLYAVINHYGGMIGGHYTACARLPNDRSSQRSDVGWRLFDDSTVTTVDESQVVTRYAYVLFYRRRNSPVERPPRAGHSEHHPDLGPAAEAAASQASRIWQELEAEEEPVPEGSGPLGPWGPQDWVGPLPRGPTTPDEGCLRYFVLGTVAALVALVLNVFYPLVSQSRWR
How it was run: (§1)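 Each value is an average log2 ratio of fragment to vehicle, tested by unpaired t-test. The underlying Spectronaut label-free quantities were global-median-normalised, and only proteins with ≥2 unique peptides were included. Triplicate HEK293T lysate samples (495 µg) were exposed to fragment at 200 µM or vehicle for 3 h, then to Biotin-Ahx-Ub-VS at 0.5 µM final for 1 h, before NeutrAvidin enrichment of labelled DUBs, LysC and trypsin digestion, and diaPASEF LC-MS/MS.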

[2] = molecular target: USP24 (UniProt Q9UPU5)
Sequence of USP24 (Q9UPU5 whole entry): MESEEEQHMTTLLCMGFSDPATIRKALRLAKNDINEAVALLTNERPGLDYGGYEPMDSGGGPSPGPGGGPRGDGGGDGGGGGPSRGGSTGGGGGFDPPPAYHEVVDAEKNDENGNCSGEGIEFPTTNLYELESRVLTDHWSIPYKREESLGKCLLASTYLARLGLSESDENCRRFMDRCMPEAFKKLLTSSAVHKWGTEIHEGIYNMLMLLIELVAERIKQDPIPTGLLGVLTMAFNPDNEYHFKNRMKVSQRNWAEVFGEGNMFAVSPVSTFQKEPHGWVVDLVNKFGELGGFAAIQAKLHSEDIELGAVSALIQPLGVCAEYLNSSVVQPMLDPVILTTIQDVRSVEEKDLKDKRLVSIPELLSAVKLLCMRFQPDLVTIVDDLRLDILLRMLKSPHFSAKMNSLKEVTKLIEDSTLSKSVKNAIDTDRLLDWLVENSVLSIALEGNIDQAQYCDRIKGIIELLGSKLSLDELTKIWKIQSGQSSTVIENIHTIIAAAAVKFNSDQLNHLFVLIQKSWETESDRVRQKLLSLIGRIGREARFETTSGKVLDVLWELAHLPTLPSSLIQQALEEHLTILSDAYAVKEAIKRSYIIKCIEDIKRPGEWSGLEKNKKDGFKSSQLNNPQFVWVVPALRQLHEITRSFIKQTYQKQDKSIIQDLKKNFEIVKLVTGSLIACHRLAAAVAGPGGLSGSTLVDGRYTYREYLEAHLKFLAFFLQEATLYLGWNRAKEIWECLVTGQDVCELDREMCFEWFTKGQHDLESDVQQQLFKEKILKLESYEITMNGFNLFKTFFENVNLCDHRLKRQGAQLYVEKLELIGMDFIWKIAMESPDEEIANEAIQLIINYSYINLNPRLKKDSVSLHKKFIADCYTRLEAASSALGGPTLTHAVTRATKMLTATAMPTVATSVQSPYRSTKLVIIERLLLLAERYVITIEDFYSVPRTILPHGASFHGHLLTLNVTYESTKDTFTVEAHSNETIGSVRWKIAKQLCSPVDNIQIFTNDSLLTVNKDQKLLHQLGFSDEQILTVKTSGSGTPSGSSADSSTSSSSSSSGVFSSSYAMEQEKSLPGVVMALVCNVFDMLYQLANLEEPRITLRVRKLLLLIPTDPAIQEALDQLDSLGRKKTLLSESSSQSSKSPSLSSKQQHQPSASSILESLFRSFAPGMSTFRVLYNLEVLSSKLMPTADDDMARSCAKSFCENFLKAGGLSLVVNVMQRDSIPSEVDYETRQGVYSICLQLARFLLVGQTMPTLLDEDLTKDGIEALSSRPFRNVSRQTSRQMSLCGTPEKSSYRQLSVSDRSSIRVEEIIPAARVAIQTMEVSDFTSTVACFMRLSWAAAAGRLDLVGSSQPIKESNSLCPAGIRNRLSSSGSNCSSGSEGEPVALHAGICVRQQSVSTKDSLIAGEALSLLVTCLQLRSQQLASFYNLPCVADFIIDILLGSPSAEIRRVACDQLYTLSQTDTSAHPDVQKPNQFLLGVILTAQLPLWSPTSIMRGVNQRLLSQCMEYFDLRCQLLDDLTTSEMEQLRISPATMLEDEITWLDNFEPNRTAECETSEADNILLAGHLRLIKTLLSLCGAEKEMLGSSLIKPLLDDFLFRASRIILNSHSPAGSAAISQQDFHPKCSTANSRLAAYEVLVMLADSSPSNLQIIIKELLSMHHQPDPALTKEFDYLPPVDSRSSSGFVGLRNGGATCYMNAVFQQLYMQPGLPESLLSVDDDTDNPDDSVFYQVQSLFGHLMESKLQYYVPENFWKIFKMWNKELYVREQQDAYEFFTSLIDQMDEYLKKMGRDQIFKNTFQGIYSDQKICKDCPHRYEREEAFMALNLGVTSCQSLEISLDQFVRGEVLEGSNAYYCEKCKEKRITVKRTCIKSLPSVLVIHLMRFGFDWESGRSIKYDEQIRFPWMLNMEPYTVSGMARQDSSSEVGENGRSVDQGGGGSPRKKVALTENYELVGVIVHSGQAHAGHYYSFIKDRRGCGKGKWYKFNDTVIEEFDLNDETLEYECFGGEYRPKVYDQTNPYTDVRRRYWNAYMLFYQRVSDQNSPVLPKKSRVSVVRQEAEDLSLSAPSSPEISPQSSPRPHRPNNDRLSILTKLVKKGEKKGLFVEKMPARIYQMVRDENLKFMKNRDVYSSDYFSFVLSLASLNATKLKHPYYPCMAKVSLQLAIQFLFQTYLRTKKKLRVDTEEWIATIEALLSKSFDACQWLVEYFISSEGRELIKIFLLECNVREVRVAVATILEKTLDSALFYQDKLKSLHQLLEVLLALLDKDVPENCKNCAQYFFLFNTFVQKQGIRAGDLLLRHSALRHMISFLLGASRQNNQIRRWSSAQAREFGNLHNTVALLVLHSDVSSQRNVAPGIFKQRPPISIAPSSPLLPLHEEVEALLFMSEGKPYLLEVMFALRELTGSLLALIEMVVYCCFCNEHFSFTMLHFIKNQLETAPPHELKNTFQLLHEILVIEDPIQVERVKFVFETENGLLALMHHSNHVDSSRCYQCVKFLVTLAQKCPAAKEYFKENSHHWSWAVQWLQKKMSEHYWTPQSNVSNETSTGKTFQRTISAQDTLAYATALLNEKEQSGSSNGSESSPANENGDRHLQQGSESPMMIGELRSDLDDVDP
How it was run: as §1

[3] = molecular target: T2, USP25 (UniProt Q9UHP3)
T2 sequence (whole entry): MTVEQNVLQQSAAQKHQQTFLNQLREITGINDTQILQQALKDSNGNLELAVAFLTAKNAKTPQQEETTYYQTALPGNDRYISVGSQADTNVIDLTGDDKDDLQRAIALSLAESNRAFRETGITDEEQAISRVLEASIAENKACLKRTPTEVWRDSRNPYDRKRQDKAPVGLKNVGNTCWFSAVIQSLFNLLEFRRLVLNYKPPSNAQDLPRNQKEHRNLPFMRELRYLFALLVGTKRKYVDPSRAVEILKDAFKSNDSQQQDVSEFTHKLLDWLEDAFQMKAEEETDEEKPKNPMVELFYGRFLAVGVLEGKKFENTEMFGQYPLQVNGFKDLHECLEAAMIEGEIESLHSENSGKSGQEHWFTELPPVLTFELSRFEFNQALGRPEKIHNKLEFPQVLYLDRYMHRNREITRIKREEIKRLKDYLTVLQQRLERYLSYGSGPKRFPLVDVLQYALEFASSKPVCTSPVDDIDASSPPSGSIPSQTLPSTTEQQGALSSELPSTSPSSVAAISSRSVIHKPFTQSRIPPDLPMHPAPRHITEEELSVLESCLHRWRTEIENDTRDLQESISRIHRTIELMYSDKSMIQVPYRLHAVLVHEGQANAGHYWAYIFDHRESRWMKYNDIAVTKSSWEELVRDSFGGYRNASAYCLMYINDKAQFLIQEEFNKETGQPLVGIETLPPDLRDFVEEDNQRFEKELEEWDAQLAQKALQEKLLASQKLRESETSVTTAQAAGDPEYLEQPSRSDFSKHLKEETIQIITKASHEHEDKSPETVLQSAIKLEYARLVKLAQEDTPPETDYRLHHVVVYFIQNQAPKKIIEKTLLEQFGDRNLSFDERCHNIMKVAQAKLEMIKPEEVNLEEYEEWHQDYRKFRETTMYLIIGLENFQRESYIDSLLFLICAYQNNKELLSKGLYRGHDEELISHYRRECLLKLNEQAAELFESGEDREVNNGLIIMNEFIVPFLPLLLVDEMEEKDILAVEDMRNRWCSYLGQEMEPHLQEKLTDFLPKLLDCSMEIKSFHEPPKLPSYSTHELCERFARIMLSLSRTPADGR
How it was run: as §1

[4] = molecular target: T3, USP28 (UniProt Q96RU2)
T3 sequence (whole entry): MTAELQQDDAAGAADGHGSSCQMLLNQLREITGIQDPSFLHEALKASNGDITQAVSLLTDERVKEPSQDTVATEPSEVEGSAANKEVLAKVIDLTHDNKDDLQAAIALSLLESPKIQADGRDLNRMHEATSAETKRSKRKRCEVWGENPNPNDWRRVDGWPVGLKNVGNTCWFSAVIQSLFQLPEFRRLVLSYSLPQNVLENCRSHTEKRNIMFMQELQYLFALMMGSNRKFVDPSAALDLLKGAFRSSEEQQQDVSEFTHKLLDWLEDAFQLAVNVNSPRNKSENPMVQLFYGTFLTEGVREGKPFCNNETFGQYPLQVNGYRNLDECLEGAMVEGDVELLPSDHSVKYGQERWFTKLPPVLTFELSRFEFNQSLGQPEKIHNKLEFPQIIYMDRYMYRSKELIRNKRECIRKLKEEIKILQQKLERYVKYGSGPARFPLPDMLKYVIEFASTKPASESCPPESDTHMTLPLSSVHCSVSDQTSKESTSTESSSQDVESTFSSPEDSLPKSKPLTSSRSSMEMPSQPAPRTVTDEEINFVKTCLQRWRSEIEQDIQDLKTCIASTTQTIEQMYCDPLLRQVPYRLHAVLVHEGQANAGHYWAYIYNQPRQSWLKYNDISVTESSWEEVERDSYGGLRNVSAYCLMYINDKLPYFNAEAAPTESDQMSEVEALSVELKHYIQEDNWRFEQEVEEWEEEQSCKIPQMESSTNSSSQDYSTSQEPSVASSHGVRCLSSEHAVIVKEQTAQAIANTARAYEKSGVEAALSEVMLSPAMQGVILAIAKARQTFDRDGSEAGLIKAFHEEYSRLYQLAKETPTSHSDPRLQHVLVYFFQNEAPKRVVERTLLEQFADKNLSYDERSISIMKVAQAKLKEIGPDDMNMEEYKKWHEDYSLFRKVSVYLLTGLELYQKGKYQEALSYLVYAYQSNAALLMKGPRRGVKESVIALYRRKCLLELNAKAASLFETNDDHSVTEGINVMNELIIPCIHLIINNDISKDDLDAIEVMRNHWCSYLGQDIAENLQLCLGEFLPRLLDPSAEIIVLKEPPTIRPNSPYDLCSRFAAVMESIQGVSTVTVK
How it was run: as §1

Measured: log2 ratio of Biotin-Ahx-Ub-VS probe labelling

Cl.O=C(CCl)NC1(c2ncccn2)CCC1
inactive: [1] 0.0868 | [2] 0.06 | [3] -0.18 | [4] -0.0581
